Compound activity: PubChem, several laboratories
A selection: hits, their analogues and other compounds. The true share with any hit is near 3.9%.
3CLpro inhibitor = SARS-CoV 3CLpro protease inhibition; P0C6X7; recombinant SARS-CoV 3CLpro, quenched FRET peptide cleavage; inhibition, % at 6 µM; actives 0.14% (n = 290,000); AID 1706; in the data active = inhibition above about 12%
Anthrax LF prot = anthrax lethal factor protease inhibition; multiplex microsphere protease cleavage assay, LF; inhibition, % at 10 µM; actives 0.12% (n = 360,000); AID 588501; also: plate controls were buffer without enzyme for full effect and enzyme alone for no effect
Bead autofluor = compound fluorescence in toxin protease inhibitor counterscreen. actives 3.1% (n = 360,000). compound autofluorescence counterscreen, microsphere flow cytometry; hits give high values. fluorescence intensity (concentration not given with the values); in the data active = fluorescence intensity above about 16000; inconclusive = no clear call, values can overlap the other calls
BoNT-F LC inh = blocks Botulinum neurotoxin F light chain protease; AID 588497; Multiplex microsphere protease cleavage assay, flow cytometry; actives 0.22% (n = 360,000); inhibition, % at 10 µM; in the data active = inhibition above about 35%, passing the limit was not always enough; inconclusive = no clear call, values can overlap the other calls; also: plate controls were buffer without enzyme for full effect and enzyme alone for no effect
DUSP3 inh = blocks human VHR1 dual specificity phosphatase. recombinant VHR phosphatase, pNPP absorbance. inhibition, % at 13.3 µM. actives 0.52% (n = 290,000). AID 1654; in the data active = inhibition above about 50%
Target sequence (P51452 whole entry, looked up): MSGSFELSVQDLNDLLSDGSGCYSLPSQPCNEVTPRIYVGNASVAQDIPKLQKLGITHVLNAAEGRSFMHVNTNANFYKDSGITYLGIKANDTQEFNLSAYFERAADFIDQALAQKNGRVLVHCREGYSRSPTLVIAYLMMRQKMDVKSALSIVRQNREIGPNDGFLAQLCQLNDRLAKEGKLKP
BoNT-A LC inh2 = BoNT A light chain protease inhibition. multiplex microsphere protease substrate cleavage, flow cytometry. inhibition, % at 10 µM. actives 0.17% (n = 360,000); also: plate controls were buffer without enzyme for full effect and enzyme alone for no effect
Active calls of the source: *; ? = inconclusive; · = no result given. Rule as the data show it, unless noted: active = inhibition above about 30%; inconclusive = no clear call, values can overlap the other calls; inactive = below that.

SMILES	3CLpro inhibitor	Anthrax LF prot	Bead autofluor	BoNT-F LC inh	DUSP3 inh	BoNT-A LC inh2
COC(=O)Cn1c2nc3ccccc3nc2c2cccc(C)c21	0	2	3033	8	13	11
CNc1nc(SC(C)C(=O)Nc2ccc(Cl)c(Cl)c2)nc(N2CCOCC2)n1 (configuration not stated)	0	-1	3902	-10	23	0
CC(C(=O)NCc1ccco1)n1ccc2cc(S(=O)(=O)N3CCCCC3)ccc21 (configuration not stated)	1	-6	4492	-5	-27	-1
O=C(Nc1ccc(F)cc1)c1cccnc1N1CCCCC1	2	1	21821*	-5	-17	-4
C=CCNc1nc(-c2ccc(OC)cc2OC)cs1	1	-3	21095*	1	-2	?
O=C(NCc1cccs1)c1cccnc1C(=O)O	-1	-7	17016*	-3	15	?
O=C1C(Cc2ccc(O)cc2)NC(=S)N1c1ccccc1 (configuration not stated)	6	-1	23822*	-2	16	-3
Oc1ccc(N=Cc2ccc(-c3cccs3)s2)cc1	-3	-1	16163*	-2	6	1
NCCc1nnc(SCC(=O)Nc2ccc(Br)cc2)o1	-3	-4	5786	-4	-4	0
COc1ccc(-c2nc3oc4cc(OC)ccc4c(=O)c3c(=O)n2Cc2ccco2)cc1	-5	-1	20811*	-1	-22	0
Cc1cc(N)n(-c2ccc(S(=O)(=O)c3ccc(C(C)C)cc3)cc2)n1	3	0	4143	-2	3	1
O=C1CCCN1CN(C(=O)c1ccc2c(c1)OCO2)c1ccc(F)cc1	2	-3	21432*	-7	18	?
COc1cccc(CNC(=O)c2ccc(CS(=O)(=O)Cc3ccccc3C)o2)c1	-7	0	5456	3	58*	2
Cc1ccc2[nH]c3c(=O)n(CC(=O)Nc4ccccc4N4CCN(C)CC4)ncc3c2c1	3	3	4419	2	6	0
COCCn1nnnc1CN(CCc1ccc(OC)c(OC)c1)Cc1cc2ccc(C)cc2[nH]c1=O	-14	·	·	·	52*	·
CN1C=CC=C/C1=C1\SC(=S)N(c2ccccc2)C1=O	1	-4	3391	-2	15	0
COc1ccccc1C1=NOC(COc2ccc3c(C)cc(=O)oc3c2)C1 (configuration not stated)	-7	?	3715	44*	1	0
COc1ccc(C(C(=O)NCCC(C)C)N(CCO)C(=O)c2snc(C(N)=O)c2N)cc1OC (configuration not stated)	2	-11	4157	18	4	2
CCc1nnc(NC(=O)CSc2nnc3scc(-c4ccc(C)cc4)n23)s1	0	0	21013*	-1	·	-2
CC1=NN(C(=O)c2cccc(Cn3nc(C)c([N+](=O)[O-])c3C)c2)C(O)(C(F)(F)F)C1 (configuration not stated)	1	0	24994*	-7	-6	-4
CC1=CC(C)(C)N=C(NC#N)N1	3	-1	19967*	2	0	1
COc1ccc(-c2nnn(CC(=O)N(CC(=O)NCCC(C)C)c3ccccc3)n2)cc1OC	-2	3	21028*	5	14	3
Cc1ccc(OCC(=O)OCC(=O)NC2CCS(=O)(=O)C2)cc1C (configuration not stated)	·	-6	3240	-6	·	0
CCOC(=O)C1CCC2(CC1)C(C#N)=C(N)Oc1n[nH]c(C)c12 (configuration not stated)	-4	1	20477*	-3	29	-2
CCCc1cc(C(N)=O)c(NC(=O)c2ccco2)s1	0	-1	16987*	-4	10	-2
SMILES	3CLpro inhibitor	Anthrax LF prot	Bead autofluor	BoNT-F LC inh	DUSP3 inh	BoNT-A LC inh2
CN(Cc1cnccn1)Cc1nc(Cc2cccc(F)c2)no1	0	-5	3734	1	13	0
Cc1nn(Cc2c(F)c(F)c(F)c(F)c2F)c(C)c1NC(=O)c1c([N+](=O)[O-])cnn1C	-5	-4	22419*	2	3	2
Cn1cccc1C(=O)NC1CCCCC1	·	-1	?	-8	·	0
CS(=O)(=O)NCc1nnc(SCC(=O)NC2CCCCC2)n1-c1ccc(F)cc1	-2	-4	4408	11	0	1
CCn1c(SCC(=O)Nc2cc(C)on2)nc2c1c(=O)n(C)c(=O)n2C	1	-2	24541*	-3	-8	?
CCN(Cc1cc(=O)[nH]c2ccccc12)C(=O)c1ccc(C)cc1	1	-1	3237	-1	9	0
C(/C=C/c1ccccc1)=N/N1CCN(c2ccccc2)CC1	-1	-4	17556*	-10	-4	?
COc1ccc(-c2noc(CSc3nc4ccccc4c(=O)n3-c3ccccc3)n2)cc1	5	-2	21618*	-3	-11	-4
Cc1ccc(-c2nnn(CC(=O)N(CC3CCCO3)C(C(=O)NC(C)(C)C)c3ccc(F)cc3)n2)o1 (configuration not stated)	-2	-2	22682*	-2	18	?
CCN(C#N)c1nc(NC(C)C)nc(NC(C)C)n1	-2	-2	8014	1	-1	0
O=C(NCCCN1CCOCC1)c1ccc2c(c1)N(Cc1c(F)cccc1Cl)C(=O)CS2	-1	15	3965	7	0	4
COc1cc(C(=O)NCCC(=O)N2CCCCC2)cc(OC)c1OC	1	-16	3910	-14	9	-2
CCCCn1nnnc1C1(C)CCC(=O)N1Cc1ccc(C)cc1 (configuration not stated)	·	2	4084	7	·	0
Cc1ccc(OCC(=O)Nc2ccc3c(c2)nc2n3CCOC2)cc1	-4	-11	20169*	-1	32	?
N#Cc1c(SCC(=O)OCc2ccccc2)nsc1SCC(=O)OCc1ccccc1	5	-21	9678	-11	-18	-1
COCCCNC(=O)C(=O)Nc1cc2c3c(c1)CCN3C(=O)CC2	2	0	5889	-2	-20	-2
COc1ccccc1C(=O)NCCCN1CCCC1=O	3	-6	20201*	7	24	5
CCOC(=O)CSc1ncc(OC)c(Sc2ccc(Cl)cc2)n1	0	-16	21505*	0	25	?
CCOc1cc(C(=O)NCc2nnc(SCC(=O)OC)n2C)cc(OCC)c1OCC	5	3	10330	-4	-11	0
CC(C)(C)NC(=O)CN(C(=O)CS(=O)CC(=O)Nc1ccc(F)cc1)c1ccc(F)c(Cl)c1 (configuration not stated)	4	0	20160*	-3	10	-1
Cc1nnc(NC(=O)c2ccc(S(=O)(=O)N3CC(C)CC(C)C3)cc2)o1 (configuration not stated)	1	-7	3465	-6	31	-2
COc1ccc2[nH]c3c(NCCC4=CCCCC4)ncnc3c2c1	1	-2	5051	-6	-18	0
CCCCN(CCCC)Cc1cc(=O)oc2cc(C)c(Cl)cc12	·	-8	4737	-7	·	0
Cc1ccc(-n2ncc(C(=O)N3CCc4ccccc4C3)c2NC(=O)c2ccco2)cc1C	-3	-2	23443*	1	0	1
CCCc1nn(C)c2c1C(c1cccnc1)C(C#N)=C(N)O2 (configuration not stated)	6	-2	23902*	-6	20	-3
Cc1ccc(C)c(N2CCN(C(=O)c3ccc4nsnc4c3)CC2)c1	-3	-2	4786	4	-15	1
